DT40 TDP1 no CPT: qHTS for Inhibitors of human tyrosyl-DNA phosphodiesterase 1 (TDP1): qHTS in cells in absence of CPT; DT40 Tdp1-/- hTDP1 cells, no CPT, ATP luminescence, 48 h; Potency, µM (titrated, usually from 46.2 µM), hits mostly inhibitors; 420,000 compounds, 15% hits; AID 686978, 2013; also: nearly all actives have a fitted effect of over 55% in size
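Stably hTDP1-transfected Tdp1-null chicken DT40 cells were treated with library compounds minus camptothecin and grown for at least 48 hr at 37 °C, after which cellular ATP was quantified by luminescence.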
Giardia killer: Small Molecules that selectively kill Giardia lamblia: qHTS | activity change, % at 7.66 µM, hits read low | Giardia lamblia trophozoite viability | 340,000 compounds, 0.15% hits; in the data active = activity change below about -80%; inconclusive = between about -30% and that limit;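 also: parasites exposed to compound for two days anaerobically before the ATP read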
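Trophozoite viability was measured as ATP-dependent luminescence, read 15-30 min after reagent addition. Before that, parasites at 100 cells/well were exposed to compounds for 48 h, anaerobically, at 37 deg C.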
ELG1 DNA repair: qHTS screen for small molecules that inhibit ELG1-dependent DNA repair in human embryonic kidney (HEK293T) cells expressing luciferase-tagged ELG1; 330,000 compounds, 2.3% hits; Potency, µM (doses to about 46.1 µM), most hits filed as inhibitors; AID 504467, 2011; HEK293T ELG1-luciferase reporter, luminescence, 16 h; DNA damage induced by 5-fluorouridine; also: nearly all actives have a fitted effect of over 55% in size
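Quantitative HTS, concentration-response format. 2,000 cells/well co-treated with 5-fluorouridine and compound, 16 hr in 5% CO2 at 37 °C; ONE-Glo luminescence read after 30 min.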
IL1B secr inh: qHTS for Inhibitors of Inflammasome Signaling: IL-1-beta AlphaLISA Primary Screen; THP-1 LPS/ATP IL-1B secretion, AlphaLISA, 16 h; active compounds read low; activity change, % at 57.5 µM; 360,000 compounds, 4.7% hits; AID 743279, 2014; in the data active = activity change below about -50%; inconclusive = mostly about -30% to -49%
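Secreted IL-1B measured by AlphaLISA bead assay after 16 h compound exposure of THP-1 cells; compounds (final up to 57.5 uM) added 1 h before LPS (250 ng/mL) and ATP (1.25 mM) stimulation; lower signal means less secretion.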
TDP1 cell CPT: qHTS for Inhibitors of human tyrosyl-DNA phosphodiesterase 1 (TDP1): qHTS in cells in presence of CPT | chicken DT40 Tdp1-/-;hTDP1 cells + 20 nM CPT, ATP luminescence, 48 h | Potency, µM (titrated, usually from 46.2 µM), actives largely listed as inhibitors | 420,000 compounds, 12% hits; also: nearly all actives have a fitted effect of over 55% in size
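Cell growth measured by CellTiter-Glo luminescence after a minimum 48 h, 37 C compound exposure with 20 nM CPT in Tdp1-knockout DT40 cells stably expressing hTDP1, seeded 400/well; qHTS titration format.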
TDP1 inh: qHTS Assay for Inhibitors of Tyrosyl-DNA Phosphodiesterase (TDP1); Potency, µM (highest dose often 130 µM), actives largely listed as inhibitors; Tyrosyl-DNA phosphodiesterase 1 (Homo sapiens), Q9NUW8; recombinant TDP1, AlphaScreen DNA substrate cleavage; 350,000 compounds, 0.28% hits; also: nearly all actives have a fitted effect of over 40% in size
Target sequence (Q9NUW8 whole entry, looked up): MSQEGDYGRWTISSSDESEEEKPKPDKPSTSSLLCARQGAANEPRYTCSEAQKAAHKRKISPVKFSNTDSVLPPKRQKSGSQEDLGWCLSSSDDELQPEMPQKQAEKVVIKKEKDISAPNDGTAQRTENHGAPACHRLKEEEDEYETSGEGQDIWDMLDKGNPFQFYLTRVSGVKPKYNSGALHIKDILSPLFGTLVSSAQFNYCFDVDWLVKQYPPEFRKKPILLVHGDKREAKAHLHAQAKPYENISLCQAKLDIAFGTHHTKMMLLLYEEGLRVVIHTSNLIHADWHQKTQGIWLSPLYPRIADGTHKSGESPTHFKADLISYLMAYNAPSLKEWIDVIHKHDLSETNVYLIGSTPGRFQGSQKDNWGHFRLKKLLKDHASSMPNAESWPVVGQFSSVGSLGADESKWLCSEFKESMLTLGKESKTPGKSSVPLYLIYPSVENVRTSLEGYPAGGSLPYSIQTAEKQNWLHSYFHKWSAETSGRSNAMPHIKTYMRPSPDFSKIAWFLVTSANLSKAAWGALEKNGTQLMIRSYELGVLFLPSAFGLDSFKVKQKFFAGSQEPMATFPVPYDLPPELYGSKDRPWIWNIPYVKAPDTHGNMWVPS
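Steps: enzyme plus compound, 15 min RT; add biotin/phosphotyrosine-FITC oligonucleotide (15 nM final), react 5 min; add donor/acceptor beads (10 ug/ml final), 10 min; read AlphaScreen. Tdp1 at 1 nM final.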
Numbers stand for hits; - = inactive; ? = inconclusive; . = no result shown; [ ] = dose if it differs, or a comment. Most compounds without a hit are left out; they make up all but 19% or so of the library. Unless noted, calls follow the shape of the dose curve; as a rule, active = well fitted curve in the direction sought with a large enough effect; inconclusive = small, poorly fitted or top-dose-only effect, or another doubt; inactive = no such curve, though single readings can be large; an effect the other way counts as inactive or inconclusive.

SMILES | DT40 TDP1 no CPT | Giardia killer | ELG1 DNA repair | IL1B secr inh | TDP1 cell CPT | TDP1 inh
C/C(=N\NC(=O)CSCc1ccc([N+](=O)[O-])cc1)c1cccc(Br)c1 | 18µM | - | ? | - | 10µM | -
CC1(C)CC(=O)C=C(OC(=O)c2ccc(Cl)cc2)C1 | - | - | - | - | - | -
CN(C)S(=O)(=O)c1ccc(NC(=O)CSc2ncnc3ccccc23)cc1 | ? | - | - | -102 | - | -
C=CCNc1nc2c(c(=O)n(C)c(=O)n2C)n1Cc1ccc(F)cc1 | 6.5µM | - | ? | - | 2.3µM | -
Cc1cc(=O)oc2cc(O)cc(OCc3ccccc3)c12 | 16µM | - | . | - | ? | .
Cc1nc2cccnc2n1-c1cccc(C(=O)NCCN(C)C)c1 | - | . | . | . | - | -
COc1cccc(NC(=S)Nc2cc(C)cc(C)n2)c1 | - | - | ? | . | - | -
Cc1ccc(NS(=O)(=O)c2cc([N+](=O)[O-])ccc2NNC(=S)Nc2cccc(Cl)c2)c(C)c1 | ? | - | - | - | ? | -
COC(=O)C1CCN(Cc2ccc3c(c2)CN(C(=O)C2CCCN(c4ccccn4)C2)CCO3)CC1 (stereo unspecified) | - | . | . | . | - | .
O=C(Oc1cccc2cccnc12)c1cccs1 | 0.82µM | - | - | - | 0.92µM | -
O=C(Cc1sc(-c2ccccc2)nc1-c1ccccc1)Nc1ccccc1 | ? | - | ? | - | ? | -
C=C(C(C)=O)C(O)c1cccc(Br)c1 (stereo unspecified) | . | . | . | . | . | -
CCOc1ccccc1NC(=O)c1c(NC(=O)Cc2ccc(OC)cc2)sc2c1CCC2 | 5.8µM | . | . | . | 8.2µM | -[12.3 µM]
CCCCCNc1nc2sc3c(c2c(=O)n1-c1cccc(Cl)c1)CCN(C)C3 | 12µM | - | ? | -57 | 12µM | -
COc1cccc(/C=C2\SC(=O)N(CCC(=O)N3CCC(C(=O)O)CC3)C2=O)c1 | - | - | - | - | - | -
NC(=NCc1ccc2c(c1)OCO2)NC(=O)c1ccccc1 | ? | ? | - | - | - | -
CCCOc1ccc(C(=O)Nc2ccc(S(=O)(=O)N3CCN(C)CC3)cc2)cc1 | ? | - | - | - | ? | .
CC[C@H](CO)Nc1nc(Nc2cccc(Cl)c2)c2ncn(C(C)C)c2n1 | 9.2µM | - | 7.3µM | -99 | 9.2µM | -
CSc1ccc(CN2CCC2(C)C(=O)Nc2cccc(Oc3ccccc3)c2)cc1 (stereo unspecified) | 14.6µM | . | . | - | 18.4µM | .
CCCc1nc(SCC(=O)Nc2cc(C)on2)c2c(=O)n(C)c(=O)n(C)c2n1 | ? | - | - | - | ? | -
Brc1ccc2ncnc(NCc3ccccc3)c2c1 | 8.2µM | - | 4.1µM | ? | 7.3µM | -
c1cc2ccc3ccc(CN4CCOCC4)c4ccc(c1)c2c34 | ? | - | - | -77 | ? | -
COc1cccc(-c2nc(NCc3cccnc3)c3ccccc3n2)c1O | - | - | ? | - | - | .

Source: PubChem (National Center for Advancing Translational Sciences (NCATS))
